In PubChem BioAssay one finds activity data, which are given here for 47 molecules.

Assay [1] concerns the target Tumor necrosis factor receptor superfamily member 10B (Homo sapiens) (UniProt O14763). Nature of the assay: caspase-8 TRAIL sensitization, hit retest, confirmation, cell-based, NB7+caspase-8, with/without TRAIL, luminescence panel (AID 651596). The following applies: NB7 neuroblastoma + caspase-8, TRAIL sensitization, luminescence viability, with TRAIL, mean of runs, at 10 µM, stronger effect = higher value.

Experiment in assay [2]: as above
The following applies: NB7 neuroblastoma + caspase-8, without TRAIL, luminescence viability, without TRAIL, mean of runs, at 10 µM.

Sequence of Tumor necrosis factor receptor superfamily member 10B (Homo sapiens) (O14763 whole entry, looked up): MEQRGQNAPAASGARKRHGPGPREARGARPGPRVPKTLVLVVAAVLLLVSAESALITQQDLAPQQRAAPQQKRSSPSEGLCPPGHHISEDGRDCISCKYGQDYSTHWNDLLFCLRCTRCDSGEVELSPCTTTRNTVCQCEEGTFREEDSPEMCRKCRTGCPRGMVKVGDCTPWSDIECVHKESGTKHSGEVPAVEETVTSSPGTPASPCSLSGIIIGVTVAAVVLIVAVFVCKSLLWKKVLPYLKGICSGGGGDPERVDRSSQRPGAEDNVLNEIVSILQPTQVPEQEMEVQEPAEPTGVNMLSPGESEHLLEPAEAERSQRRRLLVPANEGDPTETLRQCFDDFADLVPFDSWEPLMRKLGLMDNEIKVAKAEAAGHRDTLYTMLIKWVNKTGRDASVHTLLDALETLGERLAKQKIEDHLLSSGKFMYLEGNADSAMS

For `CC1=C(C(=O)N(C)C)CC(CC(=O)NCCN2CCOCC2)C(=O)N1CCCN1CCCC1=O` (centres undefined), the activity is -0.625% in assay [1] and -4.97% in assay [2].

With `Cc1cc(C)cc(NS(=O)(=O)c2ccc3c(c2)c(=O)n(C)c(=O)n3C)c1`, the activity worked out at 79% in assay [1] and 82.2% in assay [2].

As for `O=C(Nc1nc2ccccc2[nH]1)c1ccccc1OC(F)F`, the results for the activity in assay [1] and in assay [2] were 76% and 82.2%, respectively.

On to `COc1ccccc1/C=C/C1(C(=O)NC2CCCC2)CC(=O)N1c1ccc(F)cc1` (centres undefined), for which the activity in assay [1] amounted to 98%; in assay [2], 98.1%.

On to `CN(C)CCCN(C(=O)c1cc2cc([N+](=O)[O-])ccc2s1)c1nc2cc3c(cc2s1)OCCO3`, for which the activity in assay [1] was determined as 92.2%; in assay [2], 83%.

Regarding `Cc1nnc(NC(=O)c2ccc(S(=O)(=O)C(F)F)cc2)s1`, the activity is 43.1% in assay [1] and 42.9% in assay [2].

Take `Nc1ccccc1C(=O)NN=Cc1cccnc1`: the activity is 63.5% in assay [1] and 58.7% in assay [2].

Regarding `COc1ccc(NC(=O)c2ccc3c(c2)OCCO3)cc1OC`, the activity in assay [1] is 51.8%; in assay [2], 51.2%.

In the case of `O=C(Nc1nc2ccccc2[nH]1)c1ccc(OC(F)F)cc1`, the activity in assay [1] stood at 95.3%; in assay [2], 94.6%.

Consider `Cc1ccc(C(=O)c2no[n+]([O-])c2C(=O)c2ccc(C)cc2)cc1`, for which the results for the activity in assay [1] and in assay [2] were 98% and 92%, respectively.

Regarding `COc1ccc(C(=O)Nc2cccc(OC)c2)cc1`, the results for the activity in assay [1] and in assay [2] were 56.9% and 53.9%, respectively.

Regarding `COc1ccc(/C=C/c2nc3ccccc3c(=O)o2)cc1`, the activity was found to be 83.2% in assay [1] and 83.6% in assay [2].

As for `COc1ccc2nc(Cl)c(/C=N/Nc3ccccn3)cc2c1`, the activity came out at 64.5% in assay [1] and 59.5% in assay [2].

For `Cc1nn(-c2ccccc2)c(Cl)c1/C=N/NC(=O)c1[nH]ncc1Br`, the activity was 83.7% in assay [1] and 71.9% in assay [2].

For the molecule `Cc1cc(O)c(C(=O)/C=C/c2ccc(Cl)cc2)c(=O)o1`, the activity worked out at 83.4% in assay [1] and 79.5% in assay [2].

Turning to `Cc1nn(-c2ccccc2)c(Cl)c1/C=N/NC(=O)c1ccn[nH]1`, the activity in assay [1] stood at 79.8%; in assay [2], 71.3%.

For the molecule `Cc1ccc2sc(NC(=O)CSc3nc(C)cc(C)c3C#N)nc2c1`, the activity in assay [1] stood at 71.5%; in assay [2], 57.3%.

As to `O=C(N/N=C/c1cccc([N+](=O)[O-])c1)c1ccc2c(c1)OCCO2`, the figures for the activity in assay [1] and in assay [2] were 73.3% and 61.3%, respectively.

For `Cc1oc(-c2nc3ccccc3n2C)cc1C(=O)c1ccccc1`, the activity in assay [1] amounted to 81.4%; in assay [2], 81%.

Regarding `CC(C)c1ccc(/C=C/c2ccc(=O)n(C)n2)cc1`, the values for the activity in assay [1] and in assay [2] were 68.1% and 66.6%, respectively.

Take `Cc1cccc2sc(NNC(=O)c3ccc(S(=O)(=O)N4CC(C)CC(C)C4)cc3)nc12` (centres undefined): the activity in assay [1] came to 55.6%; in assay [2], 49.8%.

As for `O=C(Nc1ccc(NC(=O)c2ccco2)nc1)c1ccco1`, the activity in assay [1] worked out at 71.2%; in assay [2], 61.5%.

Consider `Nc1c(N(CCC2=CCCCC2)C(=O)COc2ccc(F)cc2)c(=O)[nH]c(=O)n1Cc1ccccc1`, for which the activity in assay [1] is 27.3%; in assay [2], 23%.

Consider `CN(C)c1ccc(/C=N/NC(=O)c2ccco2)cc1`, for which the activity in assay [1] came out at 50.2%; in assay [2], 31.4%.

Consider `C=CCOc1cccc(/C=C/c2nc3ccccc3c(=O)[nH]2)c1`, for which the values for the activity in assay [1] and in assay [2] were 66.8% and 64.8%, respectively.

Regarding `O=C(/C=C/Nc1ccc(F)cc1)c1cccs1`, the activity in assay [1] turned out to be 69.7%; in assay [2], 65%.

With `O=C(COc1ccc2c(c1)OCO2)Nc1nccs1`, the activity in assay [1] is 52.9%; in assay [2] it was 54%.

`COc1ccc2nc(Nc3ccccc3)sc2c1`: the activity in assay [1] amounted to 49.2%; in assay [2], 38.6%.

As to `O=C1c2cc(F)ccc2-n2c1nc1ccccc1c2=O`, the activity in assay [1] was found to be 32.5%; in assay [2] it was 25.7%.

As to `COc1ccc(N2Cc3ccccc3C2=O)cc1`, the activity was found to be 67% in assay [1] and 62.5% in assay [2].

For `O=C(CCl)N1CCN(S(=O)(=O)c2ccc3ccccc3c2)CC1`, the activity was 94.9% in assay [1] and 64.7% in assay [2].

On to `Cc1ccc(C(=O)Nc2ncc(Cc3ccccc3)s2)o1`, for which the activity in assay [1] worked out at 72.1%; in assay [2], 75%.

For `CCCc1cc(=O)[nH]c(SCC(=O)Nc2cc(S(=O)(=O)N3CCCCC3)ccc2C)n1`, the activity in assay [1] is 3.67%; in assay [2] it was -4.17%.

As to `Nc1nc(N)c(-c2cccc(C(F)(F)F)c2)c(Cc2cccc(C(F)(F)F)c2)n1`, the activity in assay [1] turned out to be 81.6%; in assay [2], 80.7%.

As for `C/C(=N\NC(=O)c1ccc(Cl)cc1)c1ccccn1`, the activity in assay [1] came to 32.2%; in assay [2] it was 51%.

In the case of `Cc1ccnc(NC(=O)c2ccc(OCC3CCCO3)cc2)c1` (centres undefined), the values for the activity in assay [1] and in assay [2] were 94.4% and 93.9%, respectively.

For `COc1ccccc1NC(=O)c1nc(S(=O)(=O)Cc2ccccc2)ncc1Cl`, the activity in assay [1] was determined as 90.7%; in assay [2] it was 99.2%.

For the molecule `Oc1cc(NCc2ccc(F)cc2)cc2cccnc12`, the values for the activity in assay [1] and in assay [2] were 36.8% and 33.5%, respectively.

For `O=C(Nc1ccncc1)c1ccc(-c2ccccc2)cc1`, the activity came out at 24.3% in assay [1] and 21% in assay [2].

Turning to `COc1cccc(/C=N/Nc2nn3cnnc3c3ccccc23)c1`, the activity in assay [1] was 62%; in assay [2], 61.4%.

Consider `c1ccc(-c2cn3c4c(sc3n2)CCCC4)cc1`, for which the activity in assay [1] and in assay [2] was 94% each time.

On to `Cc1ccccc1Oc1cc(-n2ncc(Cl)c(Cl)c2=O)ncn1`, for which the activity in assay [1] is 99.7%; in assay [2], 99.5%.

For the molecule `O=C(NN=Cc1ccc2c(c1)CCN2)c1cccs1`, the activity in assay [1] came to 47.9%; in assay [2] it was 57.8%.

For `COc1cc2sc3ccc(-c4ccc(CN5CCOCC5)cc4)cc3c(=O)c2cc1OC`, the activity in assay [1] is 46.9%; in assay [2], 41.8%.

Take `CCCCN(CC)S(=O)(=O)c1ccc(C(=O)N=c2sc3cc(NC(C)=O)ccc3n2C)cc1`: the figures for the activity in assay [1] and in assay [2] were 20.9% and 53.8%, respectively.

Regarding `CS(=O)(=O)c1ccc2nc(NC(=O)c3cccc([N+](=O)[O-])c3)sc2c1`, the activity in assay [1] was determined as 69.4%; in assay [2] it was 71.3%.

With `CC(C)c1ccc(NC(=O)CSc2ncccc2C(=O)Oc2cccc([N+](=O)[O-])c2)cc1`, the activity in assay [1] stood at 68.1%; in assay [2], 61.5%.
